40 compounds from PubChem BioAssay (NCI) can be followed below.

The panel holds about 83,000 compounds, 20% with a hit somewhere; the sample as a whole holds those more often.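 Cells were grown in 96-well plates and exposed to the test compound at a single concentration for 48 hours; results are reported as percent growth, with values below 10 considered active.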 A number with no mark means an inactive call. The source made the active and inactive calls.

This assay has as its system UACC-62 melanoma. Briefly: NCI-60 one-dose screen, 48 h (100 = growth as untreated, 0 = no growth, -100 = all killed). Particulars: 10 µM unless noted. The procedure: Growth inhibition of the UACC-62 human tumor cell line is measured as a screen for anti-cancer activity. Cells are grown in 96 well plates and exposed to the test compound for 48 hours. Compounds are tested at a single concentration, which is 10^-5 M for most compounds. The reported endpoint is percent growth (GI% or GIPRCNT), where numbers from 0 - 100% represent growth inhibition, and numbers from -100% - 0 represent cell death. For example, a value of 40 represents 60% growth inhibition. A value of 0 means no net growth occurred over the course of the experiment. A value of -40 indicates 40% of cells at the beginning of the experiment died by the end of the experiment. A value of -100 means all cells are dead at the end of the experiment.
NCI-60 Human Tumor Cell Lines Screen was performed using the standard one-dose NCI protocol, which is described in more detail at https://dtp.cancer.gov/discovery_development/nci-60/default.htm.
Compounds with GIPRCNT values below 10 were considered active. Activity score was based on GIPRCNT using the following formula: […]
Score is 0 for GIPRCNT values of 100 or above, 50 for GIPRCNT values of 0, and 100 for GIPRCNT values of -100.
On to `COc1ccc2c(c1)c(-c1nc(-c3c[nH]c4ncccc34)cs1)cn2CCO`, for which the growth is 58.4%. For `O=C1Nc2c(C(=O)O)cccc2/C1=N/c1n[nH]c(=S)s1` the value was 49.6%; for `COC(=O)c1c2c(c(C)[n+]([O-])c1C)C(=O)C(NCc1ccc(OC)cc1)=CC2=O`, -27.9% (active). Consider `Cc1ccc2nc(/C(C#N)=C(/CCCO)NC(Cc3ccccc3)C(=O)OCc3ccccc3)[nH]c(=O)c2c1` (stereo not given), for which the growth is 99.1%. For `O=C1/C(=C/c2ccccc2F)CN(C(=O)C(Cl)Cl)C/C1=C\c1ccccc1F` the value was -59% (active); for `Cc1c(CC(=S)N2CCOCC2)nnn1-c1cccc(C(F)(F)F)c1`, 101%; for `N=c1c(S(=O)(=O)c2ccccc2)cc2c(=O)n3ccccc3nc2n1CC1CCCO1` (stereo not given), 99.8%. On to `CCCCNC(=O)c1cc([N+](=O)[O-])cc(C2CCCCC2)c1O`, for which the growth was 20.3%. For the compound `Cc1nc2c(=O)nc3s/c(=C\c4ccco4)c(=O)n3c2nc1C`, the growth is 92.4%.

`O=c1ccc(=O)n(-c2nc(-c3ccc([N+](=O)[O-])cc3)cs2)[nH]1`: the growth is 90.7%. For `Cc1ccc(CNc2c3ccccc3nc3ccccc23)cc1` the value was 43.4%. For `Cc1ccc(NC(=O)Cn2c(Br)nc3c2c(=O)n(C)c(=O)n3C)cc1` the value was 45.5%. To `C#CCO[C@H]1CC(CC#C)(CC#C)C(=O)[C@@H]2[C@H]1[C@H]1C[C@@H]3[C@@]4(C)CCC[C@@](C)(C(=O)OC)[C@@H]4CC[C@@]23C=C1C(C)C` belongs 78.6%. Consider `CC1=C(C(=O)Nc2nc(-c3ccc(Cl)cc3)cs2)[C@H](c2ccc(O)cc2)NC(=O)N1`, for which the growth was 88.8%. Regarding `C=C1C(=O)O[C@H]2[C@H]1CC/C(COC(=O)/C=C\C(=O)NCc1ccc(Cn3c(=O)sn(CCCl)c3=O)cc1)=C\CC[C@@]1(C)O[C@@H]21`, the growth was 85.7%. To `NC1=Nc2cc(OCCCCN3Cc4ccccc4C3)c(OCC3CC3)cc2C12CCCC2` belongs 50.5%. `N#Cc1ccc(O)c(C2=NCC(Cc3ccccc3)O2)c1` (stereo not given): the growth is 42%.

Take `CCOC(=O)c1c(C)nc2ccccc2c1/C=C/c1cccs1`: the growth was 50.7%. To `CCn1cc(CNc2ccc(C(=O)Nc3cc4cc(OC)c(OC)cc4c(C)n3)cc2)cn1` belongs 33.5%; to `CSC1=Nc2c(c(C)c(-c3ccccc3)n2CCCC(=O)O)C2=NC(=O)C[C@H](C)N12`, 107%. To `CCNc1ccc(-c2nc3ccccc3n3cccc23)cc1` belongs 66.2%; to `C=C1CC[C@@H]2[C@](C)(COC(C)=O)[C@H](OC(C)=O)CC[C@@]2(C)[C@@H]1CC(Nc1ccc(S(=O)(=O)NC(C)=O)cc1)C1=CCOC1=O` (stereo not given in full), -12.5% (active). For the compound `CN(Cc1ccccc1)c1nc(Cl)c(C2CC(c3ccccc3)=NN2c2ccccc2)s1` (stereo not given), the growth is 88.8%.

On to `COc1ccc(-c2n[nH]c(=O)c3nc(NC(=S)Nc4ccc(Oc5ccccc5)cc4)sc23)cc1`, for which the growth is 95.2%. For `Cn1cc(-c2csc(-c3cn(CCCN4CCOCC4)c4ccccc34)n2)c2cccnc21` the value was 92.5%; for `CCOC(=O)c1cc(C(=O)c2cc(OC)c(OC)c(OC)c2)n2ccccc12`, 37.8%; for `Clc1ccc(-c2cc(-c3ccccc3)nc(NCCNc3ccnc4cc(Cl)ccc34)n2)cc1`, 69%. For `Cc1ccc(S(=O)(=O)Oc2ccc3sc4cccc(NCCN(C)C)c4c(=O)c3c2)cc1` the value was -98.2% (active); for `COc1ccc2[nH]cc(-c3nc(-c4c[nH]c5c(Cl)nccc45)cs3)c2c1`, 52%. To `CN1CCN(CC(=O)Nc2ccc3ncnc(Nc4ccc(Oc5cccc(C(F)(F)F)c5)c(Cl)c4)c3c2)CC1` belongs -28.8% (active); to `Nc1nc(N)c2c(n1)NC(c1ccc(Cl)cc1)C1CCc3ccccc3C1=N2` (stereo not given), 55.2%.

As to `Cc1cccc(-c2nc(Nc3ccc4ncsc4c3)c3ccccc3n2)n1`, the growth is 80.8%. Take `COc1ccccc1C(=O)Nc1cccc(NC(=O)c2ccoc2C)c1`: the growth was 29.7%. For `CCN(CC)CCN1C(=O)c2cccc3c(/C=C/CN4C(=O)c5cccc6cccc(c56)C4=O)ccc(c23)C1=O` the value was 99.8%; for `N[C@H]1CCC[C@@H]1NCCCCN1C(=O)c2cccc3cc([N+](=O)[O-])cc(c23)C1=O`, 72.2%. For `O=C(Oc1ccc(CCl)cc1)c1ccccc1` the value was -76.9% (active); for `COc1cccc(Nc2ncnc3cc(NC(=O)CCl)ccc23)c1`, -67.5% (active); for `C=CC(=O)Nc1ccc(Nc2nccc(-c3ccc(N4CCCC4)c(C#N)c3)n2)cc1`, 52.9%. Turning to `Oc1c(CN2CCC(N3CCCCC3)CC2)cc(Cc2cc(CN3CCC(N4CCCCC4)CC3)c(O)c3ncccc23)c2cccnc12`, the growth is -18.3% (active). Turning to `CN1CCN(Cc2ccc(NC(=O)c3cncc(C#Cc4cnc(N)c5ncccc45)c3)cc2C(F)(F)F)CC1`, the growth is 6.71% (active).
